Records with an inconclusive call do not appear. Where a call stands in place of a potency, no number is given. Active and inactive are the calls of the source. Calls come from the whole dose curve; as a rule, active = well fitted inhibition curve with a large enough effect; inconclusive = small, poorly fitted or top-dose-only effect, or effect the other way; inactive = no such curve, though single readings can be large or run the other way.
Assay: High Content Assay for Compounds that inhibit the Assembly of the Perinucleolar Compartment: DNA Intercalation/PicoGreen Displacement Assay
Settings: fluorescence (intercalation counter-screen); series mostly up to 57.1 µM
From the text: High Content Assay for Compounds that inhibit the Assembly of the Perinucleolar Compartment
NIH Chemical Genomics Center [NCGC]
NIH Molecular Libraries Probe Centers Network [MLPCN]
Assay Submitter (PI): Sui Huang, Northwestern University, Feinberg School of Medicine, Cell and Molecular Biology, Chicago, Illinois.
The perinucleolar compartment (PNC) is a non-membrane-bound nuclear subdomain that is associated with but structurally distinct from the nucleolus. The PNC is a heritable trait, in which the number of PNCs per cell in daughter cells often mimics that of their mother cells. The PNC is heterogeneous in shape, is stable through interphase, disassembles during mitosis, and reassembles in early G1. The PNC is concentrated with newly synthesized RNA polymerase III (pol III) RNAs (MRP RNA, RNAse P H1 RNA, hY RNAs[hY1, 2, 5], Alu RNA, and SRP [7SL] RNA) and RNA binding proteins (nucleolin, PTB, CUG-BP, KSRP, Raver1, Raver2, and Rod).
Extensive in vitro studies have shown that the PNC is unique to tumor cells and preferentially forms in tumor cells derived from solid tissues. Examination of cancer cell lines from various origins and malignant capacities has shown that PNC prevalence correlates with the malignancy of tumors and has the potential to be developed as a pan-cancer prognostic marker.
Although the PNC is associated with a DNA locus and a handful of components have been identified, much remains to be investigated regarding the structure and function of the PNC and its mechanistic link to cancer. We have previously shown that PNC prevalence reduction is a valid strategy to identify compounds that can be used to study the structure and function of the PNC. It is necessary, however, to create a screening platform that is able to test a large number of compounds in an automated fashion. Here we report the development and robustness of an automated whole-cell phenotypic image-based screening assay that is capable of identifying such compounds.
Therefore, we conducted a DNA intercalation/displacement assay on the lead candidates in order to exclude compounds with this mechanism of action. PicoGreen is a DNA intercalator that becomes excitable at 488 nm and emits at 520 nm when bound to DNA. Compounds which displace the dye will decrease fluorescence intensity and were considered DNA intercalators/displacers. In order to rule out potential fluorescence artifacts, a measurement of compound plus DNA only was also calculated.
1. A supercoiled plasmid (pBR322) was diluted to 200 ng/ml in TE and 2 ul was dispensed into 1536 well black plates Multidrop Combi.(ThermoFisher).
2. Followup compounds dissolved in 100% DMSO were transferred using a pintool (23 nl).
3. Compounds were incubated in the presence of DNA for 30 minutes at room temperature.
4. A baseline signal was measured using an Envision PMT based plate reader using a 488 nm excitation filter and a 520 nm emission filter.
5. The PicoGreen dye (Invitrogen) was diluted in TE and 2 ul/well was dispensed to the 1536 well plate using a Multidrop Combi.
6. Plates were incubated at 37 C for 10 minutes prior to being read on the envision plate reader. 100 ng/ml of Propidium Iodide was used as the positive intercalation control.

Compound	Potency
O=C(Nc1ccc(NC(=O)C2CC2)cn1)c1ccccc1Cl	inactive
O=c1[nH]cnc2c1C(c1ccccc1[N+](=O)[O-])c1c(nc[nH]c1=O)O2	inactive
COC(=O)c1ccc(CSc2ccccc2C)o1	inactive
O=C1C(=Cc2cccs2)C(=O)c2ccccc21	inactive
CSc1nnc2c3ccccc3n(CCc3ccccc3)c2n1	inactive
O=[N+]([O-])c1cc(/C=N/Nc2nc3ccccc3[nH]2)c(O)cc1O	22.4 µM (active)
CC(=O)/C(C#N)=C1\NC(=O)C(Cc2ccc(C)c(C)c2)S1 (configuration not stated)	inactive
C/C(=N/OCO/N=C(/C)c1ccc(F)cc1)c1ccc(F)cc1	inactive
CCOC(=O)NC1(Nc2ccc(C)cc2)Oc2ccccc2O1	inactive
CCOC(=O)CSc1nc2c(sc3ccc([N+](=O)[O-])cc32)c(=O)n1Cc1ccco1	inactive
CCN(CC)c1ccc(N=Cc2ccccc2[N+](=O)[O-])cc1	3.16 µM (active)
CCOC(=O)c1c(NC(=O)c2c(-c3ccccc3)noc2C)sc(C)c1-c1ccccc1	inactive
CC(=O)Nc1ccc(S(=O)(=O)Oc2ccc3c(c2)C(C)=CC(C)(C)N3)cc1	inactive
CSc1nc(-c2ccc(C)cc2)nc(C(Cl)Cl)n1	inactive
CCCNC1=C(N(C(C)=O)c2cccc(F)c2)C(=O)c2ccccc2C1=O	inactive
O=C1C(Nc2ccccc2)=C/C(=N/S(=O)(=O)c2cccs2)c2ccccc21	2.82 µM (active)
O=C(Nc1cccnc1)c1cccs1	inactive
CC(/C=C/c1ccccc1)=N/NC(=O)c1cc([N+](=O)[O-])cc([N+](=O)[O-])c1	inactive
Cc1cc(C)c(S(=O)(=O)/N=C2/C=C(Sc3ncn[nH]3)C(=O)c3ccccc32)cc1C	12.6 µM (active)
Cc1ccc(Cl)cc1N(CC(=O)N1CCCCCC1)S(C)(=O)=O	inactive
Cc1ccccc1C(=O)NNC(=S)Nc1cccc(C(F)(F)F)c1	inactive
CCN(CC)C(=S)SSC(=S)N(CC)CC	inactive
Cc1ccc(NC2=C/C(=N/S(=O)(=O)c3cccs3)c3ccccc3C2=O)cc1	3.55 µM (active)
Cc1cc(=O)[nH]c(N=N/C(=N/Nc2ccccc2C)c2ccccc2)n1	2 µM (active)
O=C1C(=O)c2ccc(-c3ccccc3)cc2-c2ccccc21	4.47 µM (active)
Nc1cccc(-c2nc3ccc(N)cc3s2)c1	inactive
Nc1ccc2c(c1)C(=O)C(=O)c1ccccc1-2	12.6 µM (active)

— PubChem BioAssay AID2734 (National Center for Advancing Translational Sciences (NCATS), 2010)
